“And” between values parts separate entries of the source, which are not always exact repeats. Identical values can stand only once. Hit rate of the full screen: of about 400,000 compounds, about 3,700 (0.93%) were called active. Inconclusive results (about 3%) are left out. For the sample, actives were picked, then their nearest neighbours and some compounds at random. Unmarked numbers belong to inactive results. Calls follow the shape of the dose curve; as a rule, active = well fitted inhibition curve with a large enough effect; inconclusive = small, poorly fitted or top-dose-only effect, or another doubt; inactive = no such curve, though single readings can be large or run the other way. Where a SMILES comes first, the peptide text is derived from it. Side-chain parts run from the residue outwards. [ ]: non-standard residue; d: D form. The star is where a group is joined. X1 = CCC(C)C(N)C1=NC(C(=O)*)CS1; Orn = NCCC[CH](N)C(=O)O
% is scaled to controls: 0 for no effect and ±100 for the full control effect; potency is read from the fitted curve at half-maximal effect.

Vitamin D3 receptor (Homo sapiens), sequence (P11473 whole entry, looked up): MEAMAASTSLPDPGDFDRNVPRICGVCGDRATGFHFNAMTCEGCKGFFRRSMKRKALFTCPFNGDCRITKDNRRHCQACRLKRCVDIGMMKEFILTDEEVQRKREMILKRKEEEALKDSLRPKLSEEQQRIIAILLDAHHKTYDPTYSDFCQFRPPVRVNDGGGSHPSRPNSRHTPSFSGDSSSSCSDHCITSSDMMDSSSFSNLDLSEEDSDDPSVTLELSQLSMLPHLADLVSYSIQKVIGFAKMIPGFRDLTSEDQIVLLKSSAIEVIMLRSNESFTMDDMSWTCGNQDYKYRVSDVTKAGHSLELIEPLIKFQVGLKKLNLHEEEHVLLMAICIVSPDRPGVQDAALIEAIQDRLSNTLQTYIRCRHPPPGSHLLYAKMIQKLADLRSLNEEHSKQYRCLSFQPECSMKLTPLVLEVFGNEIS

The target in the assay is Vitamin D3 receptor (Homo sapiens) (UniProt P11473). Put plainly: Inhibitors of the vitamin D receptor (VDR): qHTS. The note with it: VDR-SRC2-3 peptide fluorescence polarization, 2 h; max response, negative = inhibition: stronger effect = lower value. Put shortly:
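FP read-out; VDR + SRC2-3 coactivator peptide; 23 nl compound by pintool; 2 h RT incubation; reagents held at 4 deg C, protected from light.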
A general note: In qHTS, concentration-response curves come from the screen itself.
As to `CCCN(CCC)CCCNC(=O)Cn1cc2c(n1)-c1c(oc(C(=O)N3CCCC3)c1C)CC2`, the max response, negative = inhibition is 4.81%.
With `CCCC[C@H]1C(=O)N(c2ccccc2)N(c2ccc(O)cc2)C1=O`, the Potency is 10 µM (active).
`COc1ccccc1-c1noc(CSc2nnc(-c3ccccc3)n2-c2ccc(C)c(C)c2)n1`: the max response, negative = inhibition was 5.39%.
`Cc1cccc(C(=O)Nc2ccc(C(=O)/C=C/c3cccs3)cc2)c1`: the max response, negative = inhibition was 5.44%.
Regarding `N#Cc1ccccc1-n1c(N)c(C(=O)N2CCCC2)sc1=S`, the Potency is 50.1 µM (active).
For `O=[N+]([O-])c1ccccc1SNc1ccccn1`, the max response, negative = inhibition was -25%.
Take `CCOC(=O)c1ccc(CN(Cc2ccccc2)S(=O)(=O)c2ccc(Cl)cc2)cc1`: the max response, negative = inhibition was 9.71%.
Turning to `CCC(C)C(N)C1=NC(C(=O)NC(CC(C)C)C(=O)NC(CCC(=O)O)C(=O)NC(C(=O)NCCCCC2NC(=O)C(CC(N)=O)NC(=O)C(CC(=O)O)NC(=O)C(Cc3cnc[nH]3)NC(=O)C(Cc3ccccc3)NC(=O)C(C(C)CC)NC(=O)C(CCCN)NC2=O)C(C)CC)CS1` (stereo not drawn) (cyclo(DNK([Ile-Glu-Leu-X1])[Orn]IFH); configuration not given here), the max response, negative = inhibition is -26.4%.
Regarding `O=C1c2ccccc2C(=O)N1c1ccc(S(=O)(=O)N2CCOCC2)c2ccccc12`, the max response, negative = inhibition is -4.23%.
As to `CCN1CCC(O)(/C=C/c2ccc(C)cc2)C(C(=O)/C=C/c2ccc(C)cc2)C1` (centres undefined), the Potency was 25.1 µM (active).
For `COc1cccc(Cn2c(=O)c(-c3ccccc3)nc3cnc(OC)nc32)c1`, the max response, negative = inhibition was -7.36%.
Turning to `COc1ccc(N(CC(=O)Nc2cc(OC)ccc2OC)S(=O)(=O)c2c(C)noc2C)cc1`, the max response, negative = inhibition is 5.52%.
For the compound `O=C1N=C(N2CCc3ccccc3C2)S/C1=C\c1ccc(O)cc1`, the max response, negative = inhibition was 17.3%.
With `O=C(Nc1cccc(-c2nc3ccccc3o2)c1)c1cccc(Br)c1`, the max response, negative = inhibition was 4.46%.
Regarding `O=C(CSc1nnc(CNC(=O)c2ccccc2)n1-c1ccc(F)cc1)Nc1ccccc1F`, the max response, negative = inhibition was 2.71%.
Still for that read-out and setting: under `Cc1ccc(NC(=O)CSc2nc3c([nH]c4ccccc43)c(=O)n2-c2ccccc2)c(C)c1` stands 3.26%; under `CCC1CN(S(=O)(=O)c2cc(-c3cc(C)no3)ccc2C)c2cc(C)ccc2O1` (centres undefined), 10.7%.
As for `NC(=O)CSc1oc(-c2cccs2)nc1S(=O)(=O)c1ccccc1`, the max response, negative = inhibition is 2.03%.
With `O=C(Nc1ccccc1Cl)N1CCC(CN2CCCCC2)CC1`, the max response, negative = inhibition was 4.52%.
For the compound `O=C(CSc1nc(-c2cccc(F)c2)[nH]c1-c1ccccc1)Nc1ccc2c(c1)OCO2`, the max response, negative = inhibition is -7.99%.
Turning to `CC(C)(C)c1ccc(C(=O)N2CCC(c3nc(-c4ccc(S(=O)(=O)N5CCCC5)cc4)no3)CC2)cc1`, the max response, negative = inhibition was -2.01%.
Still for that read-out and setting: with `CCCCCCCCCCCCCCCCO` the figure was 0.1% and 6.37%.
On to `Cc1cccc(-n2ccnc2SCC(=O)Nc2cccc3ccccc23)c1C`, for which the max response, negative = inhibition was 21%.
With `CCOC(=O)NNc1cc(C(F)(F)F)ccn1`, the max response, negative = inhibition was -1.56%.
As for `COc1ccc2oc(-c3ccc(C)c(NC(=O)c4sc5ccccc5c4Cl)c3)nc2c1`, the max response, negative = inhibition was -13.7%.
For `COc1ccc(/C=C/C(=O)c2cc(Br)ccc(=O)c2O)cc1`, the Potency is 50.1 µM (active).
Take `Cc1c(-c2nsc(NC(=O)c3cccc(Cl)c3)n2)nnn1-c1ccccc1C(F)(F)F`: the max response, negative = inhibition was 1.99%.
`C#CCOc1ccccc1/C=C1/C(=O)ON=C1C`: the max response, negative = inhibition is -13.5%.
The same measure, in the same setting: with `O=C(Nc1cccc([N+](=O)[O-])c1)N1CCc2ccccc2C1` the figure was 5.4%; with `CC(C)c1ccc2oc(-c3cc(NC(=O)c4cccs4)ccc3Cl)nc2c1`, 15%; with `COc1ccccc1CNC(=O)Cn1nc(C)c2nn(-c3ccc(Cl)cc3)c(C)c2c1=O`, 3.2%.
In the case of `CCN(CCCNC(=O)c1ccc(Sc2ccc(C)cc2)c(NC(C)=O)c1)c1cccc(C)c1`, the max response, negative = inhibition was 9.47%.
On to `CCOc1ccc(CC(=O)NCCc2csc3nc(-c4ccccc4F)nn23)cc1`, for which the max response, negative = inhibition was 13.3%.
`CCOc1ccccc1CNC(=O)c1cnc2c(-c3ccc(OCC)c(OCC)c3)c(C)nn2c1C`: the max response, negative = inhibition is 12.6%.
With `O=C(COC(=O)/C=C/c1cn(-c2ccccc2)nc1-c1cccnc1)Nc1ccc(Cl)cc1Cl`, the max response, negative = inhibition was -8.09%.
The same measure, in the same setting: with `CCOc1cc(C(=O)OCC(=O)Nc2cccc(C)c2)ccc1OCC(=O)N1CCOCC1` the figure was 8.55%.
`CCOC(=O)c1cccc(NS(=O)(=O)c2cc(-c3cnc(C)o3)ccc2OC)c1`: the max response, negative = inhibition was 1.33%.
Turning to `CC(=O)Nc1ccc(S(=O)(=O)Nc2ccc(N3CCCCC3)cc2)cc1`, the max response, negative = inhibition was 6.02%.
Same read-out and setting: under `COC1=CC(=O)OC(c2ccc(OC)cc2)C1` (centres undefined) stands 6.19%.
Consider `Cc1ccc(SC(CC(=O)c2ccc(C(C)(C)C)cc2)C(=O)O)cc1` (centres undefined), for which the Potency was 20 µM (active).
For `CCOc1cc(/C=C(\C#N)C(=O)Nc2ccccc2C)ccc1OCc1cc(=O)n2nc(CC)sc2n1`, the max response, negative = inhibition was -13.9%.
For `Cc1ccc(CS(=O)(=O)c2ncc(Cl)c(C(=O)Nc3nnc(C)s3)n2)cc1`, the Potency was 25.1 µM (active).
As to `CCOc1ccc(N(Cc2ccccc2)C(=O)c2nc(SCC)ncc2Cl)cc1`, the max response, negative = inhibition is 3.07%.
Same read-out and setting: with `CCOC(=O)c1cc2c(=O)n3ccccc3nc2n(CCCOC)c1=NC(=O)C(C)(C)Oc1ccc(Cl)cc1` the figure was -19.6%; with `Cc1ccc(NC(=O)Cc2ccc(NC(=O)N3CCCCc4ccccc43)cc2)cc1`, 6.32%; with `COc1cc(C(=O)N(Cc2ccc(C(C)C)cc2)C2CCS(=O)(=O)C2)cc(OC)c1OC` (centres undefined), -4.09%.
In the case of `CC(C)c1ccc(S(=O)(=O)Nc2ccc(O)c(Sc3nc4ccccc4s3)c2)cc1`, the max response, negative = inhibition was -4.7%.
`Cc1ccc(-c2nc(=N)sn2Cc2ccccc2)cc1`: the Potency is 17.8 µM (active).
As for `Cc1c(-c2nc(-c3ccc4c(c3)OCO4)no2)nnn1-c1ccc(Br)cc1F`, the max response, negative = inhibition is 14.1%.
`CCC1(c2ccccc2)NC(=O)N(CC(=O)c2ccc3c(c2)OCO3)C1=O` (centres undefined): the max response, negative = inhibition is 7.42%.
As for `O=C(/C=C/c1cn(CC(O)CN2CCc3ccccc32)c2ccccc12)c1ccc(Br)cc1` (centres undefined), the max response, negative = inhibition was 25.1%.
On to `O=S(=O)(O)c1cc2onnc2c2ccccc12`, for which the Potency was 17.8 µM (active).
For `CC1=C/C(=N\OS(=O)(=O)c2ccccc2)C=CC1=O`, the Potency is 31.6 µM (active).
`O=C(CN1CCOCC1)Nc1cccc([N+](=O)[O-])c1`: the max response, negative = inhibition is -1.57%.
On to `CN(C)c1nc(NN)nc(Nc2ccc(F)cc2)n1`, for which the max response, negative = inhibition was -11.3%.
Regarding `Cc1ccc2nc(-c3ccc(C)c(NC(=O)Cc4ccccc4)c3)oc2c1`, the max response, negative = inhibition was -21.8%.
Still for that read-out and setting: under `O=C1N(Cc2ccccc2)c2ccc(Cl)cc2C1(O)c1c[nH]c2ccccc12` (centres undefined) stands -7.22%.
On to `O=C(CC1N=C2c3ccccc3N=C(SCc3cccc(Cl)c3)N2C1=O)NCc1ccc2c(c1)OCO2` (centres undefined), for which the max response, negative = inhibition was 13.3%.
For the compound `CCN(CC)c1nn2c(=O)c(C(=O)NCCc3ccccc3)cnc2s1`, the max response, negative = inhibition was 2.65%.
On to `Cc1cccc(N2CCN(c3ccc(C(=O)O)cc3NC(=O)c3ccccc3F)CC2C)c1` (centres undefined), for which the max response, negative = inhibition was 1.51%.
With `Cn1c(=O)[nH]c(=O)c2c1[nH]c(=S)n2Cc1ccccc1`, the Potency was 89.1 µM (active).
Regarding `CCCCC(=O)NCc1ccc(F)cc1`, the Potency was 3.16 µM (active).
For the compound `Cc1cccc(NC(=O)Cn2nc(-c3ccc(Cl)cc3)c3ccccc3c2=O)c1`, the max response, negative = inhibition is 4.43%.
Turning to `CCOC(=O)N1CCN(C(c2cccnc2)c2ccc3cccnc3c2O)CC1` (centres undefined), the Potency is 39.8 µM (active).
Consider `O=C(NNC(=O)c1ccccc1O)c1ccccc1O`, for which the max response, negative = inhibition was 10.5%.
With `COc1ccc(-n2c(SC)nc(O)cc2=O)cc1`, the max response, negative = inhibition is -7.87%.
Regarding `COc1ccc(OC)c(-n2c(-c3ccn[nH]3)n[nH]c2=S)c1`, the max response, negative = inhibition was -3.11%.
On to `Cc1ccccc1NC(=O)CSC(=O)c1ccccc1`, for which the Potency was 79.4 µM (active).
As for `O=S(=O)(Nc1cccc2cccnc12)c1cccc2cccnc12`, the max response, negative = inhibition is -4.84%.
Turning to `O=C(c1csnn1)N1CCC2(CC1)CN(c1ncccn1)C2`, the max response, negative = inhibition was -1.15%.
As for `Cc1ccc(-c2nc3ccccn3c2Nc2c(C)cccc2C)o1`, the Potency is 79.4 µM (active).
Turning to `NCCCNCCCCN(CCCN)/[N+]([O-])=N/O`, the max response, negative = inhibition is 8.85%.
Take `Cc1ccc(C2c3[nH]c4ccccc4c3CCN2C(=O)c2cccc(C)c2)cc1` (centres undefined): the max response, negative = inhibition was 4%.
Turning to `CC(=O)c1c(C)oc2ccc(NS(=O)(=O)c3ccc(C(=O)O)cc3)cc12`, the max response, negative = inhibition is 11.8%.
With `O=c1[nH]c2ccccc2n2c(-c3ccccc3)nnc12`, the Potency is 12.6 µM (active).
Consider `O=C(C1CC(=O)N(C2CCCCC2)C1)N1CCN(c2ccccc2)CC1` (centres undefined), for which the max response, negative = inhibition is -11.8%.
For the compound `Cc1ccc2nc(NC(=O)c3nc(SCc4ccccc4F)ncc3Cl)sc2c1`, the max response, negative = inhibition was 1.04%.
With `Cc1c(S(=O)(=O)O)oc2c1C(=O)C(=O)c1c-2ccc2c1CCCC2(C)C`, the Potency is 8.91 µM (active).
As to `Cc1cccc(NC(=O)CSc2ncc(-c3ccccc3)[nH]2)c1C`, the max response, negative = inhibition is -15.6%.
For the compound `Cc1ccc(C)c(NC(=O)C2CCCN(S(=O)(=O)c3cn(C)cn3)C2)c1` (centres undefined), the max response, negative = inhibition is 2.5%.
`CCOC(=O)c1cc2c(=O)n3ccccc3nc2n(CC2CCCO2)c1=NC(=O)c1ccccc1F` (centres undefined): the max response, negative = inhibition was -16%.
As for `Oc1c(C(c2ccccn2)N2CCOCC2)ccc2cccnc12` (centres undefined), the Potency was 17.8 µM (active).
`O=C(Cc1ccccc1)Nc1sc2c(c1C(=O)Nc1ccc(Br)cc1)CCC2`: the max response, negative = inhibition was 1.17%.
With `CCOC(=O)c1c(NC(=O)C2(C)Cc3ccccc3C(=O)O2)sc2c1CCCC2` (centres undefined), the Potency was 79.4 µM (active).
For the compound `Cc1ccc(C(=O)COC(=O)C(Cc2c[nH]c3ccccc23)NC(=O)c2ccc(Br)cc2)cc1` (centres undefined), the max response, negative = inhibition is 6.05%.
On to `CSc1nc(C)cc(SC(C(C)=O)C(=O)Nc2ccccc2)n1` (centres undefined), for which the Potency is 79.4 µM (active).
Regarding `O=C(/C=C/c1ccc(Cl)cc1Cl)c1cccnc1`, the Potency was 20 µM (active).
As to `CCOc1ccc(Nc2c(S(=O)(=O)c3ccccc3)cnc3ccccc23)cc1`, the max response, negative = inhibition was -2.09%.
Same read-out and setting: with `O=C(/C=C(O)/C=C/c1ccc(O)cc1)/C=C/c1ccc(O)cc1` the figure was -24.8%.

The values above are taken from PubChem BioAssay AID504847 (National Center for Advancing Translational Sciences (NCATS), 2011).
